# Assays:
# Assay type in all cases: functional
# [1] = molecular target: Solute carrier family 2, facilitated glucose transporter member 1 (Homo sapiens) (UniProt P11166); experiment: ST_JUDE_LEISH: Cytotoxicity at 2uM final concentration against transgenic Leishmania Mexicana promastigotes LmGLUT1 that are glucose transport deficient and complemented with the human glucose transporter GLUT1. Activity is measured by DNA content using SYBR green in vitro
# [2] = molecular target: Hexose transporter 1 (Plasmodium falciparum) (UniProt O97467); experiment: ST_JUDE_LEISH: Cytotoxicity at 2uM final concentration against transgenic Leishmania Mexicana promastigotes LmPfHT that are glucose transport deficient and complemented with the Plasmodium falciparum hexose transporter. Activity is measured by DNA content using SYBR green in vitro
# [3] = molecular target: Glucose transporter (Leishmania mexicana) (UniProt O61059); experiment: ST_JUDE_LEISH: Cytotoxicity at 2uM final concentration against transgenic Leishmania Mexicana promastigotes LmGT2 that are glucose transport deficient and complemented with the L. Mexicana glucose transporter 2. Activity is measured by DNA content using SYBR green in vitro
# Chain of Solute carrier family 2, facilitated glucose transporter member 1 (Homo sapiens) (P11166 whole entry): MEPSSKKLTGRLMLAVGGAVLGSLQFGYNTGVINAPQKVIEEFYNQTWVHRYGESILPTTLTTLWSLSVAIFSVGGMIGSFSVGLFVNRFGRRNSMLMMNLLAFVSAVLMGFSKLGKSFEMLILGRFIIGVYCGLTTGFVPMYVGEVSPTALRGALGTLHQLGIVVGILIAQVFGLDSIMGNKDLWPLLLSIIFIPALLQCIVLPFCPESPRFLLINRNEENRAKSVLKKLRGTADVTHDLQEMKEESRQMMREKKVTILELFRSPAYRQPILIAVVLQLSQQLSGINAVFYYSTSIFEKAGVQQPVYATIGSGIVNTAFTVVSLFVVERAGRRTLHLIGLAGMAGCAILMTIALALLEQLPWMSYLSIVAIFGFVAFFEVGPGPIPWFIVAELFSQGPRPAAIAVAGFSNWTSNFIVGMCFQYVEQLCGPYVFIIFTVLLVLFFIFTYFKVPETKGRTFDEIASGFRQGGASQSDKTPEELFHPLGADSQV
SMILES,inhibition [1] [%],inhibition [2] [%],inhibition [3] [%]
CN(C)CCCNCc1ccc(-c2ccc(CNCCOc3ccccc3)cc2)cc1,2.4,4.11,2.46
Cc1ccc(Nc2nc(NN=Cc3ccc(-c4ccc([N+](=O)[O-])cc4)o3)nc(N3CCOCC3)n2)cc1Cl,-1.18,-1.96,-0.54
Clc1cc(Nc2ncnc3sc(C#Cc4ncc[nH]4)cc23)ccc1OCc1ccccn1,-0.91,5.1,-0.27
Oc1ccc(Cc2ccccc2)cc1CNC1CCCCC1,1.43,1.57,1.87
CN(C)c1cc2c(Nc3ccc4nc(Cc5ccccc5)[nH]c4c3)ncnc2cn1,4.02,5.87,2.46
C=CCOc1cc(Cc2cnc(N)nc2N)cc(OC)c1OC,1.5,-3.15,-1.97
CC(C)NCc1ccc(-c2ccc(NC(=O)c3ccc(C#N)cc3)cc2)cc1,3.05,3.73,4.89
FC(F)(F)c1ccc2[nH]c(-c3cccc(-c4cccc(CN5CCN(c6ccncc6)CC5)c4)c3)nc2c1,1.83,2.18,3.38
Cc1cccc(-c2cccc(CNc3nc(NCCc4ccc(O)cc4)nc(N4CCNCC4)n3)c2)c1,2.88,3.88,2.83
CCCCc1ccc(-c2c(N)nc(N)nc2CC)cc1,11.5,9.06,8.51
N#Cc1ccc2c(c1)CCN(CCC1CCC(NC(=O)/C=C/c3cnc4ccccc4c3)CC1)CC2 (stereo not drawn),8.52,4.53,3.67
CCCCCC(C)NC[C@@H](O)[C@H](Cc1ccccc1)NC(=O)c1cc(NCC)cc(N2CCCCS2(=O)=O)c1 (stereo partly drawn),-0.71,1.3,0.36
COc1ccc2cc(-c3nc(-c4c(Cl)cccc4Cl)[nH]c3-c3ccnc(NCCCN4CCN(C)CC4)c3)ccc2c1,-1.11,-1.01,-5.14
CC(C)(Oc1c(C2CCN(CCCCNC(=O)c3ccc(-c4ccc(Cl)cc4)cc3)CC2)ccc2c1CCCC2)C(N)=O,-2.15,-0.94,-1.84
CC(C)CNc1nc(N)nc2ccc3c(ccn3CC(C)C)c12,1.7,-0.47,-0.02
O=S(=O)(Nc1cc2c(cc1O)CCNCC2)c1ccc(-c2ccc(Cl)cc2)cc1,3.27,-0.71,2.34
CCCCNC(=O)[C@@H]1CCCN1C(=O)c1ccc(O)c(-c2ccc(Cl)c(Cl)c2)c1,1.42,0.27,-3.49
CCN(CC)C(=S)N/N=C1/C(=O)Nc2c(C)cccc21,6.57,4.85,1.52
CC1(C)NC(N)=NC(=N)N1OCOc1cc(Cl)c(Cl)cc1Cl,-2.15,0.84,6.16
CN1CCN(c2ccc(-c3nc4ccc(OCc5cc(Cl)cc(Cl)c5)c(C(N)=O)c4[nH]3)cc2)CC1,1.82,5.73,0.86
Cc1ccc(NC(=O)c2ccc(CN3CCCN(CCC(C)C)CC3)cc2)cc1C,14.1,14.9,15.6

# From ChEMBL document CHEMBL3433997, “St. Jude Leishmania screening dataset” (2016)
